# Shown are actives, neighbours in structure and some others; about 2% of the full set was active somewhere.
# CHRM4 PAM = potentiates acetylcholine response at human M4 receptor; P08173; CHO-K1 hM4/Gqi5, Fluo-8 calcium fluorescence, ACh EC20; 0% = ACh EC20, 100% = maximal ACh; activation, % at 3 µM; 360,000 compounds, 0.4% hits; AID 624126;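 active = activation above its plate's cutoff, the mean activation of sample wells plus 3 SD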
# Target sequence (P08173 whole entry, looked up): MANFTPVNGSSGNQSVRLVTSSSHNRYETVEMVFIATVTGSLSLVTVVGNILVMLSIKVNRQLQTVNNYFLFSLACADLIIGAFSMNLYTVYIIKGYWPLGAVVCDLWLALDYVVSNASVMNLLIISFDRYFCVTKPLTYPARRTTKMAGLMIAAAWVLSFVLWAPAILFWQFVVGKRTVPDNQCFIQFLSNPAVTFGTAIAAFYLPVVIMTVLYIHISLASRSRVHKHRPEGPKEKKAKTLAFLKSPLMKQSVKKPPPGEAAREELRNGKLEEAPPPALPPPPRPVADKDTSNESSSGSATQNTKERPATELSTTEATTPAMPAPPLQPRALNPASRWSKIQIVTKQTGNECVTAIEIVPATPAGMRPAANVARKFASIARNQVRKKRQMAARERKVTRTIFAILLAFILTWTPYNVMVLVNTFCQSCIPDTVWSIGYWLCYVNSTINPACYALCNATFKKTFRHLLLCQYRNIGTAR
# CHO-K1 Ca PAM = nonselective activator or artifact in parental CHO-K1 calcium assay; ATP EC20, Fluo-8 calcium fluorescence; 0% at ATP EC20, 100% at ATP max; 360,000 compounds, 0.02% hits; activation, % at 3 µM; AID 602247;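 active = activation above the run cutoff, the mean activation of all test compounds plus 3 SD, cut at about 40% in these data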;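 note: peak over basal fluorescence ratio in a 140 s read after ATP addition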
# CHO-K1 Ca ag = nonselective activator or artifact in parental CHO-K1 cells | activation, % at 3 µM | AID 602248 | Fluo-8 calcium fluorescence; scaled to maximal ATP response, vehicle zero | 360,000 compounds, 0.48% hits; in the data active = activation above about 15%;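 note: untransfected CHO-K1 host cells lacking M1 receptor as counterscreen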
# M4 ag = agonists of human muscarinic M4 receptor (CHRM4). 360,000 compounds, 0.14% hits. activation, % at 3 µM. P08173. CHO-K1 hM4/Gqi5, Fluo-8 calcium fluorescence; vehicle 0%, full acetylcholine response 100%;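 active = activation above the run mean over all test wells plus 3 SD, cut at about 32% in these data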;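 note: peak over basal fluorescence ratio per well then scaled between controls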
# M4 antag = CHRM4 antagonism in calcium assay; P08173; CHO-hM4 cells, ACh EC80, Fluo-8 calcium fluorescence; inhibition, % at 3 µM; 360,000 compounds, 0.73% hits;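 active = inhibition above its plate's cutoff, the mean inhibition of sample wells plus 3 SD, cut at about 27% in these data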
# CHO-K1 Ca antag = counter-screen for M1 antagonists: effect in parental CHO-K1 cells. ATP-induced calcium, Fluo-8 fluorescence. inhibition, % at 3 µM. 360,000 compounds, 0.6% hits;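 active = inhibition above a per-plate cutoff, the plate's mean sample inhibition plus 3 SD, cut at about 24% in these data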
# Numbers stand for hits; - = inactive; . = not tested or not shown; ! = a repeat was not active.
SMILES,CHRM4 PAM,CHO-K1 Ca PAM,CHO-K1 Ca ag,M4 ag,M4 antag,CHO-K1 Ca antag
COC(=O)c1ccc(CNC(=O)c2cc(S(=O)(=O)NCc3ccccc3)ccc2C)cc1,-,-,-,-,-,24
COC(=O)c1cc(NC(=S)NCc2ccc(Cl)cc2)cc(C(=O)OC)c1,-,-,-,-,-,24
CCC(C)N1CCNCC1 (centres undefined),-,-,-,-,-,25.1
Cc1ccc(NC(=S)NCc2cccnc2)cc1,16,-,-,-,-,-
Cc1ccccc1N1C(=O)C2ON(c3ccccc3)C(c3ccco3)C2C1=O (centres undefined),-,-,15.8,-,-,-
CCCc1nnc(NC(=O)Cn2c(=O)oc3cc(Br)ccc32)s1,-,-,17,-,-,-
CCC(=O)N1CCCC(C)(C(=O)NS(=O)(=O)c2ccccc2Cl)C1 (centres undefined),-,-,-,-,-,-
Nc1c(S(=O)(=O)c2ccccc2)c2nc3ccccc3nc2n1/N=C/c1ccco1,-,-,-,-,-,26.4
CC(C)C(=O)Nc1ccc(N2CCCC2)cc1,-,-,-,-,30,-
CC1(OC(=O)C2CCCC2)C(=O)C=C2C=C(c3ccsc3)N(C(CO)CO)C=C2C1=O (centres undefined),-,-,-,-,-,-
COc1cccc(CN(C)CC(=O)Nc2cccc(S(=O)(=O)N(C)c3ccccc3)c2)c1OC,-,-,-,-,-,-
CCCCC(c1nnnn1Cc1ccco1)N1CCN(C(=O)c2ccco2)CC1 (centres undefined),-,-,-,-,-,-
CN(C)CC#CCC(O)(c1ccccc1)c1ccccc1,-,-,-,-,-,-
Cc1cc(NC(=O)c2cc([N+](=O)[O-])cc([N+](=O)[O-])c2)no1,15,-,-,-,-,-
Cc1sc2nc(CN3CCOCC3)nc(N3CCOCC3)c2c1C,-,-,-,-,-,-
CC1=C(C)/C(=N\OS(=O)(=O)c2ccc(C)cc2)C=CC1=O,-,-,-,-,60,34
CC(C)Cc1ccc(C(C)C(=O)Nc2ccccc2O)cc1 (centres undefined),-,-,38.2,42.9,38.2,45.8
O=C(CN1CCN(S(=O)(=O)c2ccccc2[N+](=O)[O-])CC1)Nc1ccc(N2CCOCC2)cc1,-,-,-,-,-,-
CN1CCC(NCCC(c2ccc(F)cc2)c2ccc(Cl)cc2)CC1 (centres undefined),-,-,-,-,-,-
CC(C(=O)NC1CCCC1)N1CCN(Cc2ccccc2)CC1 (centres undefined),-,-,-,-,-,-
COc1ccc(C)cc1S(=O)(=O)N1CCC(C(=O)NC2CCCC2)CC1,20,-,-,-,-,-
O=[N+]([O-])c1cccc(NC(=S)NCCc2ccccc2)c1,-,-,-,-,-,31.3
Cc1cc(C)c(S(=O)(=O)NC(CC(=O)O)c2cccc([N+](=O)[O-])c2)c(C)c1 (centres undefined),-,-,-,-,-,25.0
CCCCCCCCCC[n+]1cccc2c3ccccc3ccc21,-,-,18,-,58,40
COc1cc(NC(=O)C2=C(N3CCOCC3)/C(=C\c3ccc(N(C)C)cc3)CCC2)cc(OC)c1OC,21.4,-,-,-,-,-
SMILES,CHRM4 PAM,CHO-K1 Ca PAM,CHO-K1 Ca ag,M4 ag,M4 antag,CHO-K1 Ca antag
CC(=O)Nc1ccc(CN2CCCC(C(=O)c3cccc(C(F)(F)F)c3)C2)cc1 (centres undefined),-,-,-,-,-,-
Cc1cccc2cc3c(N)c(C(=O)N4CCc5ccccc54)sc3nc12,-,-,32.9,-,-,44.5
O=S(=O)(CCN1CCCCC1)CCS(=O)(=O)CCN1CCCCC1,-,-,-,-,-,-
O=C(c1ccc2c(c1)OCO2)C1CCCN(Cc2ccc(OC(F)F)cc2)C1 (centres undefined),-,-,-,-,33,-
O=C(/C=C/c1c(F)cccc1Cl)c1ccc(O)cc1,-,-,-,-,39,-
CN1c2ccccc2C(=O)NC1c1ccc([N+](=O)[O-])s1 (centres undefined),-,-,-,-,-,-
Cc1c(C(C)C)c(=O)n(-c2ccc(S(=O)(=O)NCc3ccccc3)cc2)n1C,-,-,-,-,-,24.5
NS(=O)(=O)c1ccc(CCNC(=O)c2ccccc2F)cc1,-,-,-,-,-,28
Cc1c(Cl)sn(-c2ccc(Cl)cc2)c1=O,-,-,-,-,38,-
COC(=O)c1ccc(COC(=O)CNC(=O)C2CCCCC2)cc1,-,-,-,-,-,-
CC(=O)Nc1cccc(C(=O)/C=C/c2ccc(N(C)C)cc2)c1,-,-,87,68,39,44
CC(C)C[C@H]1CN=C(Nc2ccccc2)N1CCc1ccc(F)cc1,-,-,64,115,47,-
CCCCOC(=O)c1ccc(O)cc1,-,-,-,-,-,-
CCOC(=O)C1(CCOc2ccccc2)CCN(Cc2ccc(NC(C)=O)cc2)CC1,-,-,-,-,-,-
C=CCn1c(SCCOc2ccc(OC)cc2)nnc1C(CO)NC(=O)c1ccc(OC)cc1 (centres undefined),-,-,-,-,-,25
Cc1ccnc(NS(=O)(=O)c2cccc([N+](=O)[O-])c2)c1,-,-,-,-,-,-
CN(C)Cc1ccc(-c2nc3cccc4c3n2CCNC4=O)cc1,-,-,-,-,-,-
CSC(=S)NN=C(C)c1cccc(C)n1,-,-,-,-,-,-
Cc1ccccc1Cn1c(C)nc2ccccc21,-,-,-,-,-,29
CC(C)CCN1C(Nc2ccccc2)=NC[C@@H]1CC(C)C,-,-,-,-,-,-
CCOc1ccc(Oc2ccc(NC(=O)[C@@H](NC(N)=O)[C@@H](C)CC)cc2)cc1,-,-,-,-,-,-
Cc1ccc(C)c(N2C(=O)CN=C2Nc2ccccc2Cl)c1,21.7,-,-,-,-,-
COc1ccccc1Oc1coc2c(CN3CCOCC3)c(O)ccc2c1=O,-,-,-,-,-,-
O=C(c1cccc(C(F)(F)F)c1)C1CCCN(Cc2ccc(OCCO)cc2)C1 (centres undefined),-,-,23,-,-,-
CCN(CC)S(=O)(=O)c1ccc(C(=O)NCC2CCCCC2)cc1,-,-,-,-,-,-
O=C(c1ccco1)N(Cc1cccnc1)C(c1ccccc1)c1nc2ccccc2[nH]1 (centres undefined),-,-,-,-,-,-
